The text below walks through data of PubChem BioAssay AID2629 (Broad Institute, 2010).

As a reminder, the inhibition is the change of the read-out against control, counted positive when it falls.

Out of some 320,000 compounds screened, about 1,900 (0.59%) were called active. This excerpt belongs to a sample that is enriched for actives. A number with no mark means an inactive call. Rule as the data show it: active = inhibition mostly above about 10% (no sharp cut-off); inactive = mostly below about 6.7%.

Protein LANA1 (Human herpesvirus 8 type P (isolate GK18)), sequence (Q9QR71 whole entry, looked up): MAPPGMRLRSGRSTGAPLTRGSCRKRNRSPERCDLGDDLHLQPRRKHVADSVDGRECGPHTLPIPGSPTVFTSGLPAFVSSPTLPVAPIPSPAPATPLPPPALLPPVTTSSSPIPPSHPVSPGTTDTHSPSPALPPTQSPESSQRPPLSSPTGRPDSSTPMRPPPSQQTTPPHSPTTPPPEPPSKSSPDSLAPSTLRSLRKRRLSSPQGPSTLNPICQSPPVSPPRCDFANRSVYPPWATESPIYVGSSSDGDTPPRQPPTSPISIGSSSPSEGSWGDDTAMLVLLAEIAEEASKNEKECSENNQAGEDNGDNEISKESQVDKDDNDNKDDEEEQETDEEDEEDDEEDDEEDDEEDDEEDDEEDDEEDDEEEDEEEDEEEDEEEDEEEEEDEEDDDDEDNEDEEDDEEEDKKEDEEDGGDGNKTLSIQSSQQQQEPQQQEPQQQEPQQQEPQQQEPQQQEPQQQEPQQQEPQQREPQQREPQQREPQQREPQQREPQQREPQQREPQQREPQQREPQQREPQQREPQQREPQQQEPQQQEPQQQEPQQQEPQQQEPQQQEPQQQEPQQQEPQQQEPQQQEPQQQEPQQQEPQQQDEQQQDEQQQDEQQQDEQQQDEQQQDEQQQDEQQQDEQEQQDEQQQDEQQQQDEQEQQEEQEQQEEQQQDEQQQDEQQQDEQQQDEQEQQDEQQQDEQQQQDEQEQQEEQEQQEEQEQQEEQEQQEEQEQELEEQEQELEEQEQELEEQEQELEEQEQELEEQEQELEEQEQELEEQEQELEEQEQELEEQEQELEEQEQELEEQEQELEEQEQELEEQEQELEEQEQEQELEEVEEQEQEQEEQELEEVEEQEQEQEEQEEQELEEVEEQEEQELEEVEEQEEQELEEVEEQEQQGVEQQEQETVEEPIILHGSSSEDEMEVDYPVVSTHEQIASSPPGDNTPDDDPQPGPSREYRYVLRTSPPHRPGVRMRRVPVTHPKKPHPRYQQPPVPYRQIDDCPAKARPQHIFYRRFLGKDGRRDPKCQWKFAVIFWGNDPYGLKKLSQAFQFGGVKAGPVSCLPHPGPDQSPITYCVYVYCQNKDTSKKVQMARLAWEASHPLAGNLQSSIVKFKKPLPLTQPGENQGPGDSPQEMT

The experiment concerns the target Protein LANA1 (Human herpesvirus 8 type P (isolate GK18)) (UniProt Q9QR71). The experiment can be described thus: blockers of LANA interaction with H2A/H2B – biochemical, FP readout, HTS, primary screen (AID 2629). The note with it: cell-free LANA-H2A/H2B peptide, fluorescence polarization, hits give high values, concentration not given here. (In general: Fluorescence polarisation rises when a labelled molecule tumbles more slowly, as on binding a larger partner.)
On to `N#CC1=C(SCc2ccccc2)NC(=O)C(C#N)C12CCCC2` (configuration not stated), for which the inhibition is 15% (active).

As for `CCOc1ccc(CCNC(=O)COC(=O)C2CCN(c3ccc(C(F)(F)F)cn3)CC2)cc1OCC`, the inhibition was 2.54%. On to `COc1ccc(C(=O)OCC(=O)NCCCc2ccccc2)cc1OC`, for which the inhibition was -0.725%. Take `COc1ccc(NC(=O)C2CCC(CNc3c(N4CCCCC4)c(=O)c3=O)CC2)c(OC)c1` (configuration not stated): the inhibition was 2.53%. On to `CC(OC(=O)c1ccc2noc(-c3ccccc3)c2c1)C(N)=O` (configuration not stated), for which the inhibition is -5.93%. On to `COC(=O)Cc1csc(/N=C/c2c(O)n(-c3cccc(C(F)(F)F)c3)c(=O)c3ccccc23)n1`, for which the inhibition was -3.9%. Regarding `COCc1ccc(C(=O)N2CCc3c([nH]c4ccccc34)C2c2ccccn2)s1` (configuration not stated), the inhibition is 183% (active). `CC[N+](C)(CC)CCC[n+]1c(-c2ccccc2)c2cc(N)ccc2c2ccc(N)cc21`: the inhibition is 37% (active). For `CCOc1cc(C(=O)OCC(=O)Nc2cccc(C)c2)ccc1OCC(=O)N1CCOCC1`, the inhibition is 25.3% (active).

On to `Cc1cc(C)n(CCNC(=O)CC2C(=O)NCCN2Cc2ccc(C)o2)n1` (configuration not stated), for which the inhibition was 4.74%. Under `COc1ccc(S(=O)(=O)Nc2cccc3c2O[C@H](CN(C)S(=O)(=O)c2ccc(OC)cc2)[C@@H](C)CN([C@H](C)CO)C3=O)cc1` stands -1.79%; under `O=C(/C=C/c1ccc([N+](=O)[O-])cc1)NCCSCc1ccco1`, 5.42%.

With `Cc1ccc(NC(=O)/C(=C\c2ccccc2)NC(=O)c2ccco2)cc1`, the inhibition is 15.5% (active). On to `O=C(/C=C/Nc1ccc(S(=O)(=O)Nc2cnc3ccccc3n2)cc1)c1cccnc1`, for which the inhibition was 5.47%. Under `Brc1ccc(C2=CC(c3ccco3)n3ncnc3N2)cc1` (configuration not stated) stands 35% (active); under `COC(=O)[C@H](Cc1ccccc1)NC(=O)[C@@H]1C[C@H]1[C@@H](NC(=O)OCc1ccccc1)c1ccccc1`, 14.2% (active). The same measure for `Cc1ccc2c(c1)-c1c(ssc1=S)C(C)(C)N2C(=O)CN1C(=O)c2ccccc2C1=O`: -1.1%; for `O=C(Nc1ccccn1)C1CCN(S(=O)(=O)c2ccccc2)CC1`: -0.314%. For the compound `Cc1cccn2c(CN(C)C3CCCc4ccccc43)c(C(=O)N3CCOCC3)nc12` (configuration not stated), the inhibition was 3.32%. For `CCn1c(SCC(=O)NNC(=O)c2ccc(OC)cc2)nnc1C(C)C`, the inhibition was -0.104%.

Take `CC(C)=N/N=C1/NC(=O)C(Cc2ccccc2)S1` (configuration not stated): the inhibition is 0.219%.

Regarding `O=C(Nc1ccccc1F)c1ccc2c(c1)OCO2`, the inhibition is -1.38%.

In the case of `Cc1cccn2c(=O)c3cc(C(=O)NC4CCCCC4)sc3nc12`, the inhibition is 32.6% (active).

On to `CCOC(=O)c1ccc(COC(=O)CCc2nc(-c3ccccc3)c(-c3ccccc3)o2)cc1`, for which the inhibition is -6.88%. Regarding `Cc1onc(-c2ccccc2)c1C(=O)Nc1ccccc1C#N`, the inhibition is 1.04%.

As for `Cc1onc(-c2ccccc2Cl)c1C(=O)NCCn1ccc2ccccc21`, the inhibition is -5.8%.

As for `Cc1nn(C)cc1N1C(=O)c2cccc3c(N)ccc(c23)C1=O`, the inhibition was 101% (active).

As to `CC(C)C(=O)Nc1ccc2c(c1)oc1ccccc12`, the inhibition was 0.3%. `CC(C)Oc1ccc(Oc2ccc(C(F)(F)F)cn2)cc1`: the inhibition was 0.437%. For `O=C(COC(=O)c1n[nH]c2ccccc12)Nc1ccccc1Br`, the inhibition is -3.41%. As for `NC(=O)C[n+]1cccc(C(N)=O)c1`, the inhibition was -3.37%. Turning to `O=C(CN1CCCCCC1)Nc1ccc(S(=O)(=O)N2CCCCC2)cc1`, the inhibition is 7.61%.

For `O=C(CS(=O)(=O)c1cn(Cc2ccc(Cl)cc2)c2ccccc12)N1CCOCC1`, the inhibition is 0.389%. Consider `COc1cc(NC(=O)c2ccccc2NS(=O)(=O)c2ccc(Cl)s2)cc(OC)c1`, for which the inhibition is -1.77%. The same measure for `O=C(c1cn2ccccc2n1)N1CCc2c([nH]c3ccccc23)C1c1ccccn1` (configuration not stated): 2.75%; for `O=C(Nc1cccc(-c2cscn2)c1)C1CCN(Cc2ccsc2)CC1`: 4.95%; for `CSCC[C@H](NC(=O)N1CCn2c1nc1ccccc12)C(=O)NC1CCCCC1`: -4.45%.

In the case of `Cc1cccc(C2c3[nH]c4ccccc4c3CCN2C(=O)c2cc(-c3cccn3C)n[nH]2)n1` (configuration not stated), the inhibition is 1.43%. Consider `CCOc1ccc(NC(=O)CN(C)C(=O)c2c(C)noc2C)cc1OCC`, for which the inhibition is -1.42%. Regarding `CCCn1nc(Oc2nc(NC(C)C)nc(N(C)C)n2)ccc1=O`, the inhibition is -2.39%. In the case of `O=C(COc1nc2ccccc2nc1N1CCOCC1)NCC(F)(F)F`, the inhibition is 0.0185%. For the compound `COc1ccc(C)cc1Nc1nc(C)nc2c1oc1ccccc12`, the inhibition is 3.52%. On to `Oc1ccc(N2CCN(C(=S)NCc3ccccc3)CC2)cc1`, for which the inhibition was -0.124%.

Consider `CC(C)(C)C(=O)c1cnc(Nc2ccccc2)s1`, for which the inhibition is 54.4% (active).

With `O=C(NCC12CC3CC(C1)CC(CNC(=O)N1CCCC1)(C3)C2)N1CCCC1`, the inhibition was -3.32%.

As to `Cc1ccc(NC(=O)CSCC(=O)Nc2sccc2C#N)cc1`, the inhibition was 1.52%. On to `Oc1ccccc1N1CCN(C(=S)NCc2ccccc2)CC1`, for which the inhibition was 18.4% (active). Turning to `N#CC1=C(SCc2ccc(C#N)cc2)N=C(N)C(c2nc(-c3ccccc3)cs2)C12CCCCC2` (configuration not stated), the inhibition was 5.1%. For `COc1ccc(C)cc1S(=O)(=O)N(CC(=O)Nc1cccc([N+](=O)[O-])c1)c1ccc(C)cc1`, the inhibition was -2.08%. The same measure for `Cc1cccn2c(=O)c(/C=C(\C#N)S(=O)(=O)c3ccc(Cl)cc3)c(N3CCC(C(N)=O)CC3)nc12`: -0.0722%; for `Cc1ccc(NS(=O)(=O)c2ccc(C(C)C)cc2)cc1S(=O)(=O)N1CCOCC1`: -10.5%. On to `CCC(C)c1ccc(NC(=S)NCc2ccccn2)cc1` (configuration not stated), for which the inhibition is -1.48%. Take `Cc1cccc(C)c1NC(=O)C1(N(C(=O)c2ccccn2)c2ccc(O)cc2)CCCCC1`: the inhibition was -0.134%.

As to `Cc1ccc(S(=O)(=O)NC(C(=O)N2CCOCCOCCOCCOCC2)c2ccccc2)cc1` (configuration not stated), the inhibition is -3.32%. The same measure for `CN(C(=O)c1cc2c(=O)n3ccccc3nc2s1)C1CCCCC1`: -5.4%; for `COc1cc(OC)c(OC)cc1CN1CCN(C(=O)c2cccc3ccccc23)CC1`: 0.329%; for `Cc1onc(-c2ccccc2Cl)c1C(=O)OCC(=O)c1ccccc1`: 4.43%.
